# Measurements: PubChem BioAssay (NCI)
# About 79,000 compounds went through this panel and 15% of them were active in at least one assay; those are over-represented in the sample as a whole. Activity calls are given as the source filed them. Rule as the data show it: active = growth inhibition above about 70%; inactive = the rest.
# Assay: NCI Yeast Anticancer Drug Screen. Data for the bub3 strain (AID 167)
# Conditions: S. cerevisiae bub3 mutant strain, at 50.0 µM, hits give high values
# Procedure, shortened: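 Part of a panel of yeast mutants defective in DNA damage repair or cell cycle regulation. Each strain is grown with compound, and inhibition is calculated relative to solvent-treated cultures.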
row,SMILES,growth inhibition
1,NS(=O)(=O)c1ccc(NC2=CC(=O)C(=O)c3ccccc32)cc1,-7.55% (inactive)
2,CC(=O)NC1CC(=O)N(c2ccccc2)C1=O (stereo not given),-1.8% (inactive)
3,O=C1Nc2ccccc2C1O (stereo not given),11.1% (inactive)
4,N=c1ccn(CC(O)COc2ccccc2)cc1 (stereo not given),2.75% (inactive)
5,CN(C)CCC(=O)N1CCc2c([nH]c3ccccc23)C1c1cccnc1 (stereo not given),5.65% (inactive)
6,CCOC(=O)C(=[N+]=[N-])C(=O)CN1C(=O)c2ccccc2C1=O,5.9% (inactive)
7,CCCCCCCCCC/C=C/c1c(C)[nH]c2ccccc2c1=O,-8.45% (inactive)
8,O=P12N(CCN1c1ccccc1)CCN2c1ccccc1,10.2% (inactive)
9,O=C1OCC/C1=C1/NC2CCCCC2NC1=O (stereo not given),-6.25% (inactive)
10,C=C(C)C(=O)N1c2ccc(OC)cc2CC1C(=O)OCC (stereo not given),15.8% (inactive)
11,C/C(=N\NC(=O)c1ccncc1)c1cccc(Br)c1,5.35% (inactive)
12,NC(=O)SCC(=O)Nc1ccccc1O,0.85% (inactive)
13,CCCCOP(=O)(OCCCC)C(c1ccccc1)(c1ccccc1)c1ccccc1,5.9% (inactive)
14,Cn1ncc(C(=O)O)c1[N+](=O)[O-],-6.2% (inactive)
15,CCNc1ncnc2c1cnn2C1CCCCC1,0.5% (inactive)
16,C=CCOC1OC(CS(=O)(=O)O)C(OC(C)=O)C(OC(C)=O)C1OC(C)=O (stereo not given),-2.75% (inactive)
17,C=C(C)COc1ccc(-c2ccccc2)cc1,-3.85% (inactive)
18,O=S(=O)(O)ON=C1c2ccccc2-c2ccccc21,6.55% (inactive)
19,CC(=O)C1(N=Nc2ccc(S(N)(=O)=O)cc2)CCOC1=O (stereo not given),-29.4% (inactive)
20,CC(C)C(N)=O,12.1% (inactive)

row,SMILES,growth inhibition
1,Cc1[nH]ccc2c3ccc(=O)cc3n(S(=O)(=O)O)c12,16.8% (inactive)
2,CC(C)CCC(=O)O,3.8% (inactive)
3,CC1(C)N=C(N)NC(Nc2ccc(Cl)cc2)=N1,14.6% (inactive)
4,Nc1nc(N)nc(Cc2ccccc2)n1,-15% (inactive)
5,C#CCC1CCCC/C1=N\Nc1ccc([N+](=O)[O-])cc1[N+](=O)[O-] (stereo not given),4.4% (inactive)
6,Cc1ccc(S(=O)(=O)N(CCOS(C)(=O)=O)CCOS(C)(=O)=O)cc1,9.45% (inactive)
7,CCOc1ccccc1/C=C1\NC(=O)NC1=O,2.6% (inactive)
8,NC(=O)OCC(COc1ccc(Cl)cc1)OC(=O)c1cc([N+](=O)[O-])cc([N+](=O)[O-])c1 (stereo not given),14.3% (inactive)
9,C(=NCCSSCCN=Cc1ccccc1)c1ccccc1,-12.1% (inactive)
10,CCN(CC)c1ncnc2c1nc(C)n2Nc1ccccc1,0.5% (inactive)
11,O=C(NC(Cc1ccc(O)cc1)C(=O)O)C(=O)c1c[nH]c2ccc([N+](=O)[O-])cc12 (stereo not given),2.8% (inactive)
12,CC(C#N)NC(=O)NC(C)C(N)=O (stereo not given),8.2% (inactive)
13,CN(C)CCCn1cnc2cc(Cl)c(Cl)cc21,9.95% (inactive)
14,O=c1nc2n(cc1/C=C\Br)C1CC(O)C(CO2)O1 (stereo not given),-1.5% (inactive)
15,CC(C)(C)NC(=O)c1cccc(C(=O)NC(C)(C)C)n1,-13.3% (inactive)
16,COc1ccccc1N=NC1=C2Nc3ccccc3N=C1N(c1ccccc1OC)C(=S)N2c1ccccc1C,-2.95% (inactive)
17,Cc1cc(C)nc(Sc2c([N+](=O)[O-])ncn2C)n1,12.6% (inactive)
18,CCOCCC(=N)OCC,4.2% (inactive)
19,C/C=C\CCCCC,34.6% (inactive)
20,CN(c1nc(=[N+](C)C)ss1)C1CCCCC1,-12.8% (inactive)
